Compound activity from PubChem.
CHRM1 agonist – human M1 muscarinic receptor agonists, primary screen, Fluo-8 calcium fluorescence, CHO-K1 cells, HTS; activation, % at 3 µM; actives 0.33% (n = 360,000); AID 588814, 2011; CHO-K1 hM1, agonist mode; 0% DMSO, 100% acetylcholine EC100; Muscarinic acetylcholine receptor M1 (Homo sapiens), P11229;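 active = activation above the run's mean compound activation plus 3 SD, cut at about 16% in these data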;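 also: peak over basal fluorescence ratio within a 140 s kinetic read after compound addition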
CHRM1 antagonist – human M1 muscarinic receptor antagonists, primary screen, CHO-K1 cells, Fluo-8 calcium fluorescence, 1536-well. actives 1.3% (n = 360,000). CHO-K1 hM1, ACh EC80 antagonist. inhibition, % at 3 µM. AID 588852, 2011;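 active = percent inhibition above its own plate's cutoff, namely the mean of that plate's compound wells plus 3 SD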;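 also: peak over basal fluorescence ratio during 140 s after agonist addition; 0% = ACh EC80 plus DMSO and 100% = DMSO alone without agonist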
CHRM4 PAM – human M4 muscarinic receptor positive allosteric modulators, primary screen, CHO-K1 cells, Fluo-8 calcium fluorescence. Muscarinic acetylcholine receptor M4 (Homo sapiens), P08173. CHO-K1 hM4/Gqi5, ACh EC20; 0% = ACh EC20, 100% = maximal ACh. activation, % at 3 µM. actives 0.4% (n = 360,000). AID 624126, 2012;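 active = activation above its plate's cutoff, the mean activation of sample wells plus 3 SD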
Target sequence (P08173 whole entry, looked up): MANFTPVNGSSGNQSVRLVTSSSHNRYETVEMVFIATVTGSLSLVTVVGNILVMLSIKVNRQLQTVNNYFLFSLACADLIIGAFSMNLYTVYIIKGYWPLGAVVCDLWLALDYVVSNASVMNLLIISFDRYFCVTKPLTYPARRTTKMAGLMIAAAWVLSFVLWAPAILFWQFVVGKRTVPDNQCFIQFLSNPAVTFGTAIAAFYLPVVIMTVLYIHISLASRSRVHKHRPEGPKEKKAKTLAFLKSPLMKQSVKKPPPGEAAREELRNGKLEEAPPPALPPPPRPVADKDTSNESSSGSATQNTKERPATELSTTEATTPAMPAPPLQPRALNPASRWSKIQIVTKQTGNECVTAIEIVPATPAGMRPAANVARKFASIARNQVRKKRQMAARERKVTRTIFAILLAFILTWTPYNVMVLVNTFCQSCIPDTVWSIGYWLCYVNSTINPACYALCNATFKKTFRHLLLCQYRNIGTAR
CHRM4 antagonist – human M4 muscarinic receptor antagonists, primary screen, CHO cells, Fluo-8 calcium fluorescence | inhibition, % at 3 µM | Muscarinic acetylcholine receptor M4 (Homo sapiens), P08173 | CHO-hM4 cells, ACh EC80 | actives 0.73% (n = 360,000);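 active = inhibition above its plate's cutoff, the mean inhibition of sample wells plus 3 SD, cut at about 27% in these data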;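 also: 0% = acetylcholine EC80 with DMSO and 100% = DMSO without agonist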
M1 PAM – human M1 muscarinic receptor positive allosteric modulators, primary screen, CHO-K1 cells, Fluo-8 calcium fluorescence, 1536-well; AID 588819, 2011; CHO-K1 hM1, ACh EC20; 0% = ACh EC20, 100% = maximal ACh; actives 0.088% (n = 360,000); Muscarinic acetylcholine receptor M1 (Homo sapiens), P11229; activation, % at 3 µM; in the data active = activation above about 19%, passing the limit was not always enough
M4 ag – human M4 muscarinic receptor agonists, primary screen, CHO-K1 cells, Fluo-8 calcium fluorescence | AID 624127, 2012 | actives 0.14% (n = 360,000) | activation, % at 3 µM | CHO-K1 hM4/Gqi5; vehicle 0%, full acetylcholine response 100%;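 active = activation above the run mean over all test wells plus 3 SD, cut at about 32% in these data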;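 also: peak over basal fluorescence ratio per well then scaled between controls; 0% = DMSO wells and 100% = acetylcholine at EC100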
Active calls of the source: *. Rows were chosen to be rich in hits. Some 2.2% of all compounds tested hit in one or more screens of this group.

SMILES	CHRM1 agonist	CHRM1 antagonist	CHRM4 PAM	CHRM4 antagonist	M1 PAM	M4 ag
Cc1nc2ccccc2n1CC(O)COc1ccccc1Cl (stereo not given)	1.7	19.6	-24.9	29.7*	-3.1	10.8
O=C(N/N=C/c1ccc2cccc(OCc3ccccc3)c2n1)c1ccc(Cl)cc1	-1.4	34.4*	-8.1	-0.5	-10.3	8.0
Cc1cc(NC(=O)CS(=O)(=O)c2cn(Cc3cccc(Cl)c3)c3ccccc23)no1	26.5*	17.2	-9.9	7.7	9.2	8.2
Cc1cc(N2CCN(C)CC2)ccc1NC(=O)c1cccc(S(=O)(=O)N2CCc3ccccc3C2)c1	-8.6	79.2*	-15.4	7.8	-28.2	4.7
CCN1CCN(S(=O)(=O)c2cccc3nsnc23)CC1	-6.4	-15.1	5.7	-13.3	11.4	0.8
Cc1ccc2nc(CNC(=O)C3CCC(=O)N(Cc4ccccc4F)C3)cn2c1 (stereo not given)	-6.5	-13.8	1.1	-3.8	12.4	1.4
CCN(CC1CCCN(CCc2cccc(F)c2)C1)C(=O)c1cc(C)oc1C (stereo not given)	-5.4	42.9*	-10.9	6.7	-19.6	0.5
CC1CCCCN1C(=O)CSc1nc(-c2ccccc2)cc(=O)[nH]1 (stereo not given)	-0.9	-0.4	8.7	-2.7	5.4	2.0
O=C(NCc1ccco1)c1cc(-c2ccc(Cl)cc2)on1	-2.8	-5.9	8.3	-8.6	3.9	0.7
CCCC(=O)Nc1c2c(nc3ccccc13)N(c1ccccc1)CC2	-6.3	12.6	-11.0	-5.6	-5.7	10.1
Cc1cc(C)c2c(n1)sc1c(N3CCCCC3)ncnc12	-2.6	-6.4	23.1*	-8.7	4.5	2.5
CSCC(C)N1CCC(CO)(CCc2ccccc2)CC1 (stereo not given)	-7.9	-17.1	-6.0	0.5	9.2	0.7
CC(C)[C@H](NC(=O)OCc1ccccc1)C(=O)OCC(=O)NC1(C#N)CCCC1	-0.6	5.9	15.9*	0.7	-0.8	1.3
CCOc1ccc(NC(=O)CCN2CCN(S(=O)(=O)c3ccc(F)cc3)CC2)cc1	-0.4	1.1	-6.3	1.6	-0.5	3.9
COc1ccccc1OCC(O)Cn1c(=N)n(Cc2ccccc2)c2ccccc21 (stereo not given)	-5.7	7.8	-7.7	2.6	-5.7	4.3
CC(=O)N1CCN=C1SCc1c(F)cccc1Cl	-0.4	-16.5	20.2*	-13.1	12.6	1.9
O=C(CN1CCC(N2CCCCC2)CC1)N1CCCc2ccccc21	-5.0	3.7	-2.7	-2.9	-0.6	0.4
COc1ccc(N2C(=O)C(Cl)=C(Nc3c(C)n(C)n(-c4ccccc4)c3=O)C2=O)cc1	-6.8	8.4	-2.0	5.7	0.1	1.3
CCC(=O)c1ccc(OCC(=O)Nc2cccc(S(=O)(=O)N(C)c3ccccc3)c2)cc1	2.6	55.9*	-11.2	28.7*	-25.5	27.4
O=c1cc(CN2CCN(Cc3ccccc3)CC2)c2ccc(O)cc2o1	-9.5	-17.7	0.8	-5.7	15.1	1.7
O=C(CN1CCCCC1)N1CCc2ccccc21	-4.9	-14.2	-7.3	5.8	3.1	0.5
Nc1cccc(-c2csc(-n3ncc(C(=O)O)c3C(F)(F)F)n2)c1	-2.9	-8.1	17.0*	-7.1	3.0	-0.1
O=C(NC1CCCc2ccccc21)C1CCN(c2c3c(nc4ncnn24)CCC3)CC1 (stereo not given)	-3.6	-3.2	2.9	-6.6	7.0	-0.1
COC(=O)c1ccc(CN2CCCC(C(=O)Nc3ccc(-c4ccn[nH]4)cc3)C2)cc1 (stereo not given)	36.5*	12.1	-5.4	-25.0	-7.8	18.0
CCN1CCN(c2ccc(NC(=O)c3ccc(Cl)c(N4CCCC4=O)c3)cc2)CC1	-12.6	23.4*	-10.1	-4.0	-20.4	-0.3
SMILES	CHRM1 agonist	CHRM1 antagonist	CHRM4 PAM	CHRM4 antagonist	M1 PAM	M4 ag
COc1ccc(C2(C)NC(=O)N(CC(=O)c3cc(C)n(C4CC4)c3C)C2=O)cc1 (stereo not given)	39.7*	-0.4	1.3	2.2	5.5	35.3*
Cc1ccccc1NC(=O)CN1C(=O)c2cccnc2Oc2ccc(Cl)cc21	-3.6	-12.0	12.4	-14.8	8.8	0.7
COc1ccccc1CCN1CCCC(CN(C)C(=O)c2ccco2)C1 (stereo not given)	-6.0	33.8	-10.2	8.6	-17.5	-1.5
C[N+]12CCC(CC1)C(OC(=O)C(O)(c1ccccc1)c1ccccc1)C2 (stereo not given)	-6.9	98.2*	-17.9	99.6*	-25.7	0.2
Cc1c(CCOC(=O)c2ccc([N+](=O)[O-])cc2)sc[n+]1CC(=O)c1ccccc1	-14.6	11.0	-3.8	-6.6	-15.4	3.4
COc1ccc(CN(C)CC2CCCN(CCc3ccc(F)cc3)C2)cc1OC (stereo not given)	-9.0	-13.7	-3.5	3.7	3.6	0.0
COc1cccc(NC(=O)C2(C)CCCN2C(=O)C(C)C)c1 (stereo not given)	-0.8	-2.0	5.3	-1.6	2.1	0.5
Cc1occc1C(=O)NCc1ccccc1	-1.7	3.5	-0.2	4.5	0.7	2.0
Cn1c(SCCN2CCCC2)nnc1C1CCN(S(=O)(=O)c2ccc(F)cc2)CC1	-11.8	32.6*	-17.1	7.6	-23.6	1.9
CCOC(=O)N1CCC(N2CCN(S(=O)(=O)c3ccc(C)cc3)CC2)CC1	23.5*	-7.2	-9.3	3.5	-1.8	1.3
CC(=O)c1c(C)[nH]c(C(=O)OCC(=O)NCc2ccc3c(c2)OCO3)c1C	-1.2	-6.7	7.7	-2.2	1.2	2.3
O=C(N/N=C/C(Cl)=C/c1ccc([N+](=O)[O-])cc1)C(=O)Nc1cccc(C(=O)O)c1	-2.4	-10.8	0.1	2.0	9.2	1.0
COc1ccc(/C=N/NC(=O)C(=O)/C=C2\NC3(CCCC3)Cc3ccccc32)cc1	14.4	-1.0	-7.5	-7.2	24.7*	0.2
CCOC(=O)C1(CC2CC2)CCN(Cc2ccc(C(=O)OC)cc2)CC1	-4.7	60.0*	-45.3	22.0	-24.1	0.8
CC(C)(O)C#Cc1ccc(CN2CCN(Cc3ccsc3)C(CCO)C2)cc1 (stereo not given)	-12.3	0.2	-10.7	11.4	-9.0	0.5
COCCn1c(=NC(=O)CCS(=O)(=O)c2ccccc2)sc2ccccc21	-0.4	5.8	-3.5	1.9	-2.0	8.6
CC(OC(=O)C1CC(=O)N(Cc2ccco2)C1)C(=O)Nc1ccccc1[N+](=O)[O-] (stereo not given)	-1.3	-5.8	-4.5	6.5	6.8	0.1
CC(Oc1ccc(C(C)(C)C)cc1)c1ccnc2nc(/N=C/N(C)C)nn12 (stereo not given)	-7.5	54.1*	-32.3	44.0*	-21.4	-0.1
O=C(CN1CCC(Cc2ccccc2)CC1)NC(=O)NCc1ccco1	-3.2	-32.4	9.0	0.6	20.1*	-0.4
O=C(NCCc1ccc(F)cc1)c1cccc2c1C(=O)c1ccc(N3CCC(Cc4ccccc4)CC3)cc1S2(=O)=O	20.4*	-4.4	8.0	-10.0	0.0	3.3
